Sampled rows, rich in hits. Any-hit rate of the full collection: about 13%.
HCV inh: HCV inhibition | Huh7.5.1 HCVcc-Cre infection, luciferase reporter, 44 h | Potency, µM (titrated, usually from 41.8 µM), without a hit: at the top dose activity change, negative = inhibition, actives largely listed as inhibitors | hit rate 3.4% among 340,000 | AID 651820; active = well fitted inhibition curve with a large enough effect; inconclusive = small, poorly fitted or top-dose-only effect, or another doubt; inactive = no such curve, though single readings can be large or run the other way; also: potency is read from the fitted curve at half-maximal effect; % is scaled to controls: 0 for no effect and ±100 for the full control effect
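Reporter virus HCVcc-Cre (~0.5 moi) infects cells exposed to compound; seeding density 1,000 cells/well with 4 h settling beforehand. Luminescence, 15 sec read, taken 44 h post-infection following a 15 min RT substrate incubation.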
Marburg entry inh: Marburg virus entry inhibition. Marburg virus pseudotyped entry inhibition, cell reporter. hit rate 1.8% among 300,000. Potency, µM (highest dose often 37.8 µM), inactives show at the top dose activity change, negative = inhibition, most hits filed as inhibitors. AID 540276; calls by dose curve; tested in HEK293 cells; also: potency is read from the fitted curve at half-maximal effect; % is scaled to controls: 0 for no effect and ±100 for the full control effect
Shiga inhibitor: blocks Shiga toxin action in Vero cells. Vero cells, Shiga toxin protein synthesis inhibition reporter. inhibition, % at 38.7 µM. hit rate 9.2% among 290,000; in the data active = inhibition mostly above about 28%, no sharp cut-off; inactive = mostly below about 43%; also: 0% is about no effect
LASV entry inh: Lassa virus entry inhibition; Lassa virus pseudotype entry inhibition, cell reporter; Potency, µM (doses to about 37.9 µM), for the others: at the top dose activity change, negative = inhibition, actives largely listed as inhibitors; hit rate 1.2% among 300,000; calls by dose curve; tested in HEK293 cells; also: potency is read from the fitted curve at half-maximal effect; % is scaled to controls: 0 for no effect and ±100 for the full control effect; nearly all actives have a fitted effect of over 50% in size
CHX counter: affects cycloheximide protein synthesis inhibition readout, counter-screen; max response, %; AID 2314; hit rate 12% among 300,000; cell reporter, cycloheximide protein synthesis inhibition counterscreen; in the data active = max response mostly above about 13%, no sharp cut-off; inactive = mostly below about 14%; also: read at 38.3 µM for the half of the compounds with a filed dose; 0% is about no effect
FMDV antiviral: blocks foot and mouth disease virus | FMDV antiviral cell-based qHTS | Potency, µM (series often up to 57.9 µM), for inactives: at the top dose activity change, negative = inhibition, usual class: inhibitors | hit rate 1.2% among 410,000; calls by dose curve; tested in HEK293T cells; also: read-out not given here; potency is read from the fitted curve at half-maximal effect; % is scaled to controls: 0 for no effect and ±100 for the full control effect; nearly all actives have a fitted effect of over 45% in size
Starred values were filed as active, the others as inactive; ? = inconclusive; . = no result given; [ ] = remark or other dose.

SMILES	HCV inh	Marburg entry inh	Shiga inhibitor	LASV entry inh	CHX counter	FMDV antiviral
CCc1ccc2nc(N3CCN(C(=O)c4ccco4)CC3)sc2c1	.	.	.	-1%[46.1 µM]	.	6%
Nn1c(CSc2ccccn2)nc2ccccc2c1=O	3%	14%	83*	0%	44*	31%
Cc1ccc(Nc2nc(CSc3nnc(-c4cccnc4)n3-c3ccccc3F)cs2)cc1	-13%	18%[46.1 µM]	15	16%	4	10%
CC(Oc1ccc2c(c1)c1ccnc3c4ccccc4c(=O)n2c13)C(=O)NCCN1CCOCC1 (stereo not given)	11µM*	.	-11	.	-4	-25%
O=C(COC(=O)c1cccs1)Nc1ccc(F)c(F)c1	9%	.	.	.	.	6%
CC(=O)c1cccc(NC(=O)CSc2ccc(-c3sc(C)nc3C)nn2)c1	?	?	35	?	21	?
C=CCN1C(=O)CC(C(=O)NC)SC1=Nc1ccc(C(=O)OCC)cc1 (stereo not given)	-3%	9%	-5	?	-2	-6%
Cc1ccc(CNC(=O)CCC2CCCN(C(=O)CCC(F)(F)F)C2)o1 (stereo not given)	5%	10%[46.1 µM]	-2	-27%[46.1 µM]	-3	2%
CCOCCn1c(CN2CCN(C(=O)c3ccco3)CC2)nc2c1c(=O)n(C)c(=O)n2C	25%	.	1	.	1	-6%
CCOC(=O)/C(C#N)=C\c1cn(C)c2ccccc12	5%	-7%[14.2 µM]	37	16%	23	9%
CCC(C)NC(=O)c1ccc(CNS(=O)(=O)c2ccc3c(c2)C(C)(C)C(=O)N3C)cc1 (stereo not given)	-4%	.	-4	7%[46.1 µM]	-3	-10%
Cc1nc2ccc(C(=O)N3CCN(C(=O)c4ccco4)CC3)cn2c1N(C)C(=O)CCc1ccccc1	.	.	.	.	.	-7%
O=C(OCc1nnc(-c2ccccc2)o1)c1ccccc1	29%	2%[46.1 µM]	90*	.	29*	64%
CC(=O)Nc1sc2c(c1C(c1ccc(F)cc1)N1CCOCC1)CCCC2 (stereo not given)	8%	13µM*	11	-25%	-1	?
CC(=O)N1CCc2c(sc3c2c(=O)n(-c2ccccc2)c(=O)n3Cc2cccc(C(F)(F)F)c2)C1	.	-24%[46.1 µM]	.	.	.	-26%
Cn1c(=O)n(Cc2ccccc2Cl)c(=O)c2c1nc1n2CCN1c1ccccc1	.	.	.	-16%[46.1 µM]	.	-1%
CCN(c1ccccc1)S(=O)(=O)c1ccc(Cl)c(NC(=O)COC(=O)c2cc(O)c3ccccc3c2O)c1	.	.	36*	.	12*	.
CSc1ccccc1NC(=O)COc1ccc2c(c1)OCO2	?	.	.	.	.	28%
Cc1cc(/C=C(\C#N)C(=O)O)c(C)n1C1CC1	-2%	15%	-8	5%	1	-12%
Cc1ccc(C(=O)Nc2ccc(CN3CCCCC3)cc2)c(C)c1	-15%	-23%[46.1 µM]	6	-6%	3	11%
CSc1ccc(Cl)c(C(=O)NNC(=O)c2cccs2)c1	8%	-2%[46.1 µM]	.	8%[46.1 µM]	.	20%
CCOC(=O)c1ccc(NC(=O)CC2C(=O)N(c3cccc(OC)c3)C(=O)N2Cc2cccnc2)cc1 (stereo not given)	.	.	.	?	.	-12%
CSc1ccc(CN(C)Cc2nc3cc(C(F)(F)F)ccc3c(=O)[nH]2)cc1	-9%	-22%[46.1 µM]	1	5%	-3	-19%
Cn1cccc1C(=O)OCc1cc(Cl)cc2c1OCOC2	-15%	?	145*	29%	62*	50%
C/C(=N/NC(=O)c1cccs1)c1cccc(N)c1	-17%	?	88*	6%[46.1 µM]	43*	22%
SMILES	HCV inh	Marburg entry inh	Shiga inhibitor	LASV entry inh	CHX counter	FMDV antiviral
Nc1nc(N)nc(-c2ccc(Cl)cc2)n1	-8%	15%	25	8%	29*	.
COC(=O)c1c(NC(=O)CCC(=O)O)sc2c1CCCCC2	1%	?	-19	9%	-3	0%
COc1ccc(-c2noc(C3CCCN(C(=O)c4cccc(C)c4)C3)n2)cc1 (stereo not given)	?	.	.	.	-3	?
COC(=O)C12OCC34C(CC5C(C)=C(O)C(=O)CC5(C)C3C(O)C1O)OC(=O)C(OC(=O)/C=C(\C)C(C)C)C24 (stereo not given)	?	?	.	?	.	-31%
COc1ccc2c(C)cc(N3CCOCC3)nc2c1	25µM*	27%	52*	?	26*	50%
Cc1cc(C)c(C)c(S(=O)(=O)Nc2ccc(C(=O)N3CCCC3)cc2)c1C	-1%	-12%	-14	-8%	2	25%
Cc1sc2nc(CSc3ccc([N+](=O)[O-])cc3)[nH]c(=O)c2c1C	.	.	16	.	-2	.
CCOC(=O)c1c(NC(=O)C[n+]2ccc(Cc3ccccc3)cc2)sc(C)c1C	1.3µM*	?	-4	-21%[46.1 µM]	0	-27%
Cc1nc(NC(=O)CCl)sc1C(=O)N(C)C	?	.	23	.	-3	?
CCc1ccccc1-n1nnc(-c2nsc(NC(=O)c3ccc(C)c(C)c3)n2)c1C	.	.	.	?	.	11µM*
O=C(O)c1cccc(Nc2nc(-c3cc4ccccc4oc3=O)cs2)c1	19%	?	74*	?	41*	0%
COc1ccccc1CCC(=O)Nc1ccc(C)cc1Cl	-27%	-9%[46.1 µM]	90*	5%	55*	3%
Cc1ccc(-c2nc3cc(Cl)ccc3o2)cc1	?	?	123*	?	46*	-55%
CC(C)NC(=O)CSc1nnc2sc3ccccc3n12	8%	-3%	24	3%	27*	0%
NC(C(=O)NC1C(=O)N2C(C(=O)O)=C(Cl)CSC12)c1ccccc1 (stereo not given)	.	.	.	.	.	-28%
O=C1CCCN1c1cccc(Br)c1	8%	-13%	15	-6%	1	20%
CSCCC(NC(=O)c1ccccc1Cl)C(=O)N1CCCC(C)C1 (stereo not given)	9%	3%[46.1 µM]	.	-24%	.	-13%
COc1ccccc1CNC(=O)CCCn1nc(C)n2ccnc2c1=O	16%	.	-8	.	-1	-5%
COc1ccc(NC(=O)Nc2ccc(C)cc2OC(F)F)cc1OC	6.3µM*	-2%	21	-24%	1	-15%
NNC(=O)c1cc(Br)cs1	-11%	-31%	33*	-14%	26	-3%
O=c1[nH]c2ccccc2n1CCC1CCCCC1	4%	-18%	23	2%	47*	36%
N#C/C(=C\c1ccc(O)c(O)c1)C(N)=S	.	?	.	.	.	-25%
COc1ccc(Br)cc1Cn1nnc(C(=O)Nc2cccc(SC)c2)c1N	.	0%[46.1 µM]	.	?	.	-39%
COc1ccc(CN(C)CC(=O)Nc2sc3c(c2C#N)CCC3)cc1OC	11µM*	.	13	.	-3	-6%
